# According to the supplement of paper PMC6555819:
# Experiments:
# Test in all cases: PBM binding z-score (relative to random genomic background probes); higher = stronger binding; sequences stand for … in GC…GCGATTGACAGCGTAGAATGAAGG
# [1] = test system: PPARg:RXRa DBDmut IVT, anti-RXR (DBD mutation: RXRa K156A/R161A, NR concentration 270 nM, RXRa partner concentration 90 nM)
# Outline: (§1)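 Probes were double-stranded and carried 34-nt variable regions with direct-repeat seeds, single-nucleotide variants, half-site ablations and random human genomic background sequences, printed on custom Agilent 4×180K protein-binding microarrays. Arrays were incubated 1 h with ligand-free nuclear receptor dimers in PBS pH 7.4, 2% milk, 0.02% Triton X-100, 1 mM DTT, 0.2 mg/mL BSA and 0.4 mg/ml salmon testes DNA. Antibodies against each partner (one per run) detected binding, and scanned fluorescence was regression-normalized. Binding z-scores use the random background probes as reference.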
# [2] = test system: PPARg:RXRa IVT, anti-PPARg (NR concentration 270 nM, RXRa partner concentration 90 nM)
# Outline: as §1
# [3] = test system: PPARg homodimer (NR concentration 180 nM)
# Outline: as §1
# [4] = test system: PXR:RXRa (NR concentration 270 nM, RXRa partner concentration 90 nM)
# Outline: as §1
# [5] = test system: PXR homodimer (NR concentration 270 nM)
# Outline: as §1
# [6] = test system: RARa:RXR (NR concentration 270 nM, RXRa partner concentration 90 nM)
# Outline: as §1
# [7] = test system: RARa homodimer (NR concentration 270 nM)
# Outline: as §1
# [8] = test system: RARb:RXRa (NR concentration 270 nM, RXRa partner concentration 90 nM)
# Outline: as §1
Sequence,PBM binding z-score [1],PBM binding z-score [2],PBM binding z-score [3],PBM binding z-score [4],PBM binding z-score [5],PBM binding z-score [6],PBM binding z-score [7],PBM binding z-score [8]
CCGAGTCGGTTACGAGGGGGCATTCAGTGCGAAT,0.193,0.806,0.506,2.86,5.49,1.77,0.0912,1.12
CTAGGTAGGTTAAGGGGGTCATTCAGTTTGAAAG,5.01,5.61,2.95,5.85,11.1,5.43,1.74,3.26
CCGAGTAGGTTACGAAGGGGCATTCAGTGCGAAT,4.07,3.33,0.383,2.86,1.4,1.04,0.184,1.56
CTATGTAGGGTAAGGGGGTCATTCAGTTTGAAAG,7.14,7.72,4.11,5.91,11.1,5.58,1.26,3.72
CCAAGTAGGTTACGAGGGGGCATTCAGTGCGAAT,6.86,6.44,2.19,5.04,6.14,3.18,1.41,2.52
CTATGTAGGTTAAGGGGGACATTCAGTTTGAAAG,7.33,7.62,2.11,2.48,5.75,1.65,1.11,2.1
CCGAGTAGGTTACGTGGGGGCATTCAGTGCGAAT,4.47,4.6,0.555,5.23,6.32,2.42,0.183,2.09
CCGAGTAGGTTACGAGGGGGCGTTCAGTGCGAAT,5,4.63,1.55,4.3,3.24,2.59,0.353,1.72
CTATGTAGGTTAAGGGGGTCATTTAGTTTGAAAG,7.59,7.5,3.59,5.59,10.3,5.8,1.96,3.51
CCCAGTAGGTTACGAGGGGGCATTCAGTGCGAAT,5.3,5.49,1.71,4.89,5.08,2.68,0.297,2.2
TCGAGTATGTTACGGGGGCATTCAGGGATGAAGA,2.87,3.97,0.827,2.87,1.12,2.43,0.107,2.01
TCGAGAAGGTTACGGGGGCATTCAGGGATGAAGA,3.48,4.73,1.82,3.71,1.24,3.78,0.65,3.65
CCGAGTAGGTTACGAGGGGGCATTCTGTGCGAAT,4.91,4.3,2.19,4.42,1.05,3.12,0.262,2.01
TCGAGGAGGTTACGGGGGCATTCAGGGATGAAGA,3.43,5.82,2.53,4.07,2.7,4.4,0.971,3.42
TCGAGTAGGTTACGGGGGCCTTCAGGGATGAAGA,4.03,4.68,0.342,1.52,0.275,1.48,-0.236,1.58
CTGTGTAGGTTAAGGGGGTCATTCAGTTTGAAAG,5.16,6.16,3.62,5.84,10.9,5.48,2.01,3.67
CTGAGTAGGTTACGAGGGGGCATTCAGTGCGAAT,6.01,6.11,1.78,4.54,4.99,3,0.52,2.26
CCGAGTAGGTAACGAGGGGGCATTCAGTGCGAAT,3.83,3.65,0.975,3.42,4.31,2.24,0.592,1.31

Sequence,PBM binding z-score [1],PBM binding z-score [2],PBM binding z-score [3],PBM binding z-score [4],PBM binding z-score [5],PBM binding z-score [6],PBM binding z-score [7],PBM binding z-score [8]
CTATGGAGGTTAAGGGGGTCATTCAGTTTGAAAG,4.65,6.42,4.29,6.58,12.7,6.29,2.33,4.01
CCGAGTAGGTTACGAGTGGGCATTCAGTGCGAAT,4.82,3.49,0.313,0.0829,-0.15,0.124,-0.322,0.921
CCGAGTAGGTTAGGAGGGGGCATTCAGTGCGAAT,3.01,4.36,2.59,4.53,6.27,2.88,0.952,2.06
TCGAGTAGGTGACGGGGGCATTCAGGGATGAAGA,5.39,6.13,2.07,3.15,1.91,2.63,0.214,2.45
CCGAGTAGGTTACGAGGGGGCATCCAGTGCGAAT,4.1,4.45,1.63,4.3,2.67,2.86,0.122,2.1
CTATGTAGGTTAAGGTGGTCATTCAGTTTGAAAG,7.1,7,1.36,0.913,0.758,0.941,0.483,1.53
CTATGTAGGTTGAGGGGGTCATTCAGTTTGAAAG,3.98,5.16,3.25,5.67,10.2,5.29,2.23,3.4
CTATATAGGTTAAGGGGGTCATTCAGTTTGAAAG,7.39,7.38,4.56,6.35,12.1,6.42,1.99,3.91
CCGAGTAGGTTGCGAGGGGGCATTCAGTGCGAAT,1.37,2.13,0.668,3.67,4.85,2.34,0.292,1.57
CCGACTAGGTTACGAGGGGGCATTCAGTGCGAAT,4.63,4.93,1.66,4.6,5.23,2.64,0.38,2.02
CTAAGTAGGTTAAGGGGGTCATTCAGTTTGAAAG,7.83,7.65,3.59,5.74,11.4,5.63,1.86,3.43
CCGAGTAGGTTACGAGGGTGCATTCAGTGCGAAT,4.66,3.87,0.357,4.47,4.3,0.897,-0.753,1.13
CCGAGTAGCTTACGAGGGGGCATTCAGTGCGAAT,0.648,0.528,0.745,2.64,5.04,1.67,-0.103,0.8
CCGAGTAGGATACGAGGGGGCATTCAGTGCGAAT,0.37,0.975,0.513,2.31,3.26,1.78,-0.298,0.887
CCGAGTAGGTTACGAGGGGGCATTCCGTGCGAAT,4.52,4.42,1.68,4.37,0.912,2.94,0.747,2
TCGAGTAGGTTACAGGGGCATTCAGGGATGAAGA,3.72,4.1,0.898,1.17,0.587,1.5,0.487,1.59
TCGAGTAAGTTACGGGGGCATTCAGGGATGAAGA,1.55,3.02,0.93,2.63,1.19,2.22,0.119,1.34
CTATGTAGGCTAAGGGGGTCATTCAGTTTGAAAG,5.39,5.71,1.72,5.12,8.71,5.12,0.465,2.69
